Screens from PubChem.
The entries come from a sample that favours hits as a whole.
PD-1 reverse act: reversal of PD-1 mediated T-cell inhibition. activation, % (concentration not given with the values). 29,000 tested, under 10 active. primary human CD4 T cells, PD-L1 beads, CellTiter-Glo 96 h; call rule not given here
NOMO-1 viab: STK33 inhibitor candidate reducing NOMO-1 cell viability; NOMO-1 AML viability, CellTiter-Glo luminescence, 72 h; inhibition, % (concentration not given with the values); actives 7.5% (n = 37,000); AID 2330; in the data active means inhibition above about 80%; inconclusive means no clear call, values can overlap the other calls
STK33 kin inh: human STK33 kinase inhibition | Q9BYT3 | ADP-Glo luminescence, MBP substrate | inhibition, % at 12.5 µM | actives 0.44% (n = 27,000) | AID 2322; in the data active means inhibition above about 20%; inconclusive means no clear call, values can overlap the other calls
Target sequence (Q9BYT3 whole entry, looked up): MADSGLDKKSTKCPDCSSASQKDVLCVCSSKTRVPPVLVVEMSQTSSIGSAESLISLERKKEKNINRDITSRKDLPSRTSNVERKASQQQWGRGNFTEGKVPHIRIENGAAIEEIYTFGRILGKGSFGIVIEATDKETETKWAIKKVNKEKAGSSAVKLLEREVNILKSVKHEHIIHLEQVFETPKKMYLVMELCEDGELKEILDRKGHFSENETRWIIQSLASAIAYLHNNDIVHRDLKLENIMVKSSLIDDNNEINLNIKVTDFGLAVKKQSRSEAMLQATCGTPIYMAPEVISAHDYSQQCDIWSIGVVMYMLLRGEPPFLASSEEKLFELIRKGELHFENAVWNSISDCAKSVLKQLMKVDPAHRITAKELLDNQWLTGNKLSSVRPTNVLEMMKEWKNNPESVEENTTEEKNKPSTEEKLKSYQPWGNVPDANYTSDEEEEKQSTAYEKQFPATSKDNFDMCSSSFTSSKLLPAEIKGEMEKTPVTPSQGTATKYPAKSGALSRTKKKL
Each line names hits and unclear results; the compound was inactive in the other large screens.

Cn1nnnc1SCC(=O)c1ccc(O)c(O)c1	none
COc1ccc(NC(=O)Nc2ccc3c(c2)C(=O)N([C@H](C)CO)C[C@H](C)[C@H](CN(C)Cc2ccc4c(c2)OCO4)O3)cc1	NOMO-1 viab 97.2 (no result: PD-1 reverse act, STK33 kin inh)
C[C@@H]1CCCCO[C@H](CN(C)C(=O)Nc2ccc(C(F)(F)F)cc2)[C@@H](C)CN([C@H](C)CO)C(=O)c2cc(NC(=O)NC3CCCCC3)ccc2O1	none
C[C@@H]1CN([C@H](C)CO)C(=O)c2cc(NS(=O)(=O)c3ccccc3)ccc2O[C@@H]1CN(C)Cc1ccc(-c2ccccc2)cc1	NOMO-1 viab 121 (no result: STK33 kin inh)
COc1ccc(NC(=O)Nc2cccc3c2O[C@H](CN(C)Cc2ccccc2)[C@@H](C)CN([C@@H](C)CO)C3=O)cc1	none (no result: STK33 kin inh)
CS(=O)(=O)N(CC(=O)Nc1ccc(I)cc1)c1ccc(Cl)c(Cl)c1	NOMO-1 viab 90
O=C(CSc1nnc(-c2ccco2)n1-c1ccccc1)c1ccc(F)cc1	none
Cc1c(Cl)cccc1NC(=O)CSc1nnc(-c2ccc(Cl)c(Cl)c2)n1C	none (no result: PD-1 reverse act)
COC(=O)COc1cccc(NC(=O)c2ccc(C)cc2)c1	NOMO-1 viab 116 (no result: PD-1 reverse act)
O=C(CC1(O)C(=O)N(Cc2ccc(Cl)c(Cl)c2)c2ccccc21)c1cccc([N+](=O)[O-])c1 (stereo unspecified)	NOMO-1 viab 108.1
C[C@@H]1CN([C@H](C)CO)C(=O)c2cc(NC(=O)Nc3ccc(F)cc3)ccc2O[C@H]1CN(C)Cc1ccc2c(c1)OCO2	none
O=C(CSc1nc2ccccc2c(=O)n1-c1ccc(Cl)cc1)Nc1ccc(Cl)c(Cl)c1	none
C[C@@H]1CN([C@H](C)CO)C(=O)Cc2cc(N(C)C)ccc2O[C@H]1CN(C)Cc1ccccc1	none (no result: PD-1 reverse act)
COC(=O)c1cccc(O)c1C(=O)c1c(O)cc(C)cc1O	none
CC/C=C\C=C1\C(=O)C=CC1CCCCCCCC(=O)O (stereo unspecified)	none (no result: PD-1 reverse act, NOMO-1 viab)
C[C@@H]1CN([C@H](C)CO)C(=O)Cc2cc(NC(=O)Cc3cn(C)c4ccccc34)ccc2O[C@@H]1CN(C)Cc1ccc(Oc2ccccc2)cc1	NOMO-1 viab 116
O=C(CSc1nnc(-c2ccc([N+](=O)[O-])cc2)n1-c1ccccc1)Nc1ccc(Cl)cc1	none
CN(CC(=O)C1=C(c2ccc(Br)cc2)C(=O)c2ccccc2C1=O)c1ccccc1	NOMO-1 viab 125.8 (no result: STK33 kin inh)
CCOc1ccc2nc(SCC(=O)Nc3cccc(C)c3C)sc2c1	none
CC(Oc1ccccc1)C(=O)Nc1cccc(-c2nnc(-c3ccccc3)o2)c1 (stereo unspecified)	none
CC(C)NC(=O)Nc1ccc2c(c1)CC(=O)N([C@@H](C)CO)C[C@H](C)[C@@H](CN(C)Cc1ccc(-c3ccccc3)cc1)O2	none
Cc1c(Br)c([N+](=O)[O-])nn1CC(=O)Nc1ccc(C#N)cc1	none
C[C@@H]1CN([C@H](C)CO)C(=O)Cc2cc(NC(=O)Nc3ccc4c(c3)OCO4)ccc2O[C@H]1CN(C)S(=O)(=O)c1ccc(F)cc1	none
C[C@H]1CN([C@@H](C)CO)C(=O)Cc2cc(NC(=O)Nc3ccc(C(F)(F)F)cc3)ccc2O[C@H]1CN(C)S(=O)(=O)c1cccs1	NOMO-1 viab 128
N#Cc1c(NC(=O)c2cc3nc(-c4ccco4)cc(C(F)(F)F)n3n2)sc2c1CCCCC2	none
OCCN1CCN(CC(O)COc2ccc3c(c2)CCC3)CC1 (stereo unspecified)	none
CC1(C)C(=O)[C@@H]2C[C@@]3(O)C4=CC(=O)O[C@@H](c5ccoc5)[C@]4(C)CCC3[C@@](C)(C2=O)[C@H]1CC(=O)O (stereo partly specified)	none (no result: PD-1 reverse act)
Cc1ccc(S(=O)(=O)NC(Cc2c[nH]c3ccccc23)C(=O)O)cc1 (stereo unspecified)	none (no result: PD-1 reverse act)
O/N=C1/C2CN3CCN(C2)CC1(Cc1ccccc1)C3	none (no result: STK33 kin inh)
C=CCN1CCc2c(cc(O)c(O)c2Cl)C(c2ccccc2)C1 (stereo unspecified)	NOMO-1 viab 117 (no result: PD-1 reverse act)
CSc1ncc(Cl)c(C(=O)Nc2sc3c(c2C(=O)NCC2CCCO2)CCC3)n1 (stereo unspecified)	none
NC(=NC(=O)c1ccc(Cl)cc1)c1ccc(C(F)(F)F)cn1	none
C[C@H]1CN([C@@H](C)CO)C(=O)c2cc(NC(=O)Nc3cccc4ccccc34)ccc2O[C@@H]1CN(C)C(=O)Nc1ccc(C(F)(F)F)cc1	NOMO-1 viab 85.9 (no result: STK33 kin inh)
C[C@H]1CN([C@@H](C)CO)C(=O)c2cccc(NC(=O)Nc3ccc(F)cc3)c2O[C@H]1CN(C)C(=O)Nc1ccc2c(c1)OCO2	none (no result: STK33 kin inh)
Cc1ccc(NC(=O)c2sc3ncn(CC(=O)Nc4sc5c(c4C#N)CCC5)c(=O)c3c2C)c(C)c1	none
S=C(NCCc1ccccc1)N1CCc2ccccc21	none
COC(=O)c1ccccc1NC(=O)c1ccc(NC(=O)COc2ccccc2C)cc1	NOMO-1 viab inconclusive
C[C@H]1CN([C@@H](C)CO)C(=O)c2cc(NC(=O)C3CCCCC3)ccc2O[C@H]1CN(C)Cc1ccc2c(c1)OCO2	NOMO-1 viab 91.7
CS(=O)(=NS(=O)(=O)c1cccs1)c1ccc(OC(=O)c2ccc(Cl)cc2)cc1 (stereo unspecified)	none (no result: STK33 kin inh)
C[C@@H]1CN([C@@H](C)CO)C(=O)c2cc(NS(=O)(=O)c3ccc(F)cc3)ccc2O[C@@H]1CN(C)Cc1ccc(Oc2ccccc2)cc1	NOMO-1 viab 112 (no result: PD-1 reverse act, STK33 kin inh)
COc1ccc(S(=O)(=O)Nc2ccc3c(c2)C(=O)N([C@H](C)CO)C[C@@H](C)[C@H](CN(C)Cc2ccc(-c4ccccc4)cc2)O3)cc1	none
Cc1ccccc1CN1C(=O)C(O)(CC(=O)c2ccncc2)c2cc(Cl)ccc21 (stereo unspecified)	NOMO-1 viab 128.5
COc1ccc(S(=O)(=O)N(C)C[C@@H]2Oc3ccc(NC(=O)Nc4ccc(C(F)(F)F)cc4)cc3C(=O)N([C@H](C)CO)C[C@@H]2C)cc1	NOMO-1 viab 105
Cc1ccc(S(=O)(=O)N(C)C[C@@H]2Oc3c(NC(=O)NC4CCCCC4)cccc3C(=O)N([C@H](C)CO)C[C@@H]2C)cc1	NOMO-1 viab 91 (no result: STK33 kin inh)
Cc1[nH]nc2c1C1=C(C(=O)CCC1)C(c1ccc(N(C)C)cc1)N2 (stereo unspecified)	none (no result: STK33 kin inh)
COc1ccc(CN(C)C[C@@H]2Oc3c(NC(=O)Nc4ccc(OC)cc4)cccc3C(=O)N([C@H](C)CO)C[C@H]2C)cc1	none (no result: PD-1 reverse act, STK33 kin inh)
C[C@@H]1CN([C@H](C)CO)C(=O)Cc2cc(NC(=O)Nc3ccc(F)cc3)ccc2O[C@H]1CN(C)Cc1ccc(-c2ccccc2)cc1	NOMO-1 viab 127
COc1ccc2c(c1OC)C(=O)N1c3ccccc3N=C(c3ccc(Br)cc3)CC21 (stereo unspecified)	none (no result: STK33 kin inh)
COc1ccc(OC)c(S(=O)(=O)Nc2ccc(O)c3ccccc23)c1	NOMO-1 viab 127
COc1ccc2c(c1)C(C)CC(C)(C)N2C(=O)CSc1nc2ccccc2[nH]1 (stereo unspecified)	none
Cc1nc2c(o1)N(c1ccccc1)C(N)=C(C#N)C2c1ccc(OC(C)C)cc1 (stereo unspecified)	NOMO-1 viab inconclusive (no result: STK33 kin inh)
CC(C)(C)SC(=O)c1cccnc1SCCS(=O)(=O)c1cccc(C(F)(F)F)c1	none (no result: STK33 kin inh)
COc1cc(S(=O)(=O)n2cnc3ccccc32)c(OC)cc1Cl	NOMO-1 viab 84.2 (no result: PD-1 reverse act)
Cc1onc(-c2ccccc2Cl)c1C(=O)NC(=S)NCc1ccco1	none (no result: STK33 kin inh)
O=C(CSc1nnc(-c2ccccc2)n1-c1ccccc1)Nc1cccc(F)c1	none
OCCNC(=S)NC12CC3CC(CC(C3)C1)C2	none (no result: STK33 kin inh)
Cc1ccc(NC(=O)COc2ccc(Br)cc2Cl)c([N+](=O)[O-])c1	none
Cc1cc(C)nc(SC(C)C(=O)Nc2ccc(Cl)c(Cl)c2)n1 (stereo unspecified)	none
COc1cc([C@@H]2c3cc4c(cc3C(OC3O[C@@H]5COC(C)O[C@H]5[C@H](O)[C@H]3O)C3COC(=O)[C@@H]32)OCO4)cc(OC)c1O (stereo partly specified)	NOMO-1 viab 101.3 (no result: PD-1 reverse act)
C[C@H]1CN([C@@H](C)CO)C(=O)Cc2cc(NC(=O)Cc3cn(C)c4ccccc34)ccc2O[C@H]1CN(C)Cc1ccc(C(F)(F)F)cc1	NOMO-1 viab 83 (no result: PD-1 reverse act)
COc1ccccc1NC(=O)CSc1ncnc2sc(-c3ccccc3)cc12	none (no result: PD-1 reverse act)
C=C1C(=O)O[C@H]2[C@H]1[C@@H](OC(=O)C(C)(O)CCl)C(OC(C)=O)/C(C(=O)OC)=C\CC[C@@]1(C)O[C@H]21 (stereo partly specified)	NOMO-1 viab 109.1
NC(=O)COc1ccc(C=C2C(=O)c3ccccc3C2=O)cc1	none (no result: STK33 kin inh)
C[C@@H]1CN([C@H](C)CO)C(=O)c2cccc(NC(=O)Nc3ccc(F)cc3)c2O[C@H]1CN(C)Cc1ccc(-c2ccccc2)cc1	NOMO-1 viab inconclusive (no result: STK33 kin inh)
